Consider 46 compounds from PubChem BioAssay AID1851 (National Center for Advancing Translational Sciences (NCATS), 2009).

Out of some 16,000 compounds screened, about 5,800 (36%) were called active. Not shown: some 23% with an inconclusive outcome. Calls come from the whole dose curve; as a rule, active = well fitted curve in the direction sought with a large enough effect; inconclusive = small, poorly fitted or top-dose-only effect, or effect the other way; inactive = no such curve, though single readings can be large or run the other way. The list shows a part of the results.
% is set by controls: 0 for no effect and ±100 for the full control effect.

Sequence of Cytochrome P450 2C19 (Homo sapiens) (P33261 whole entry, looked up): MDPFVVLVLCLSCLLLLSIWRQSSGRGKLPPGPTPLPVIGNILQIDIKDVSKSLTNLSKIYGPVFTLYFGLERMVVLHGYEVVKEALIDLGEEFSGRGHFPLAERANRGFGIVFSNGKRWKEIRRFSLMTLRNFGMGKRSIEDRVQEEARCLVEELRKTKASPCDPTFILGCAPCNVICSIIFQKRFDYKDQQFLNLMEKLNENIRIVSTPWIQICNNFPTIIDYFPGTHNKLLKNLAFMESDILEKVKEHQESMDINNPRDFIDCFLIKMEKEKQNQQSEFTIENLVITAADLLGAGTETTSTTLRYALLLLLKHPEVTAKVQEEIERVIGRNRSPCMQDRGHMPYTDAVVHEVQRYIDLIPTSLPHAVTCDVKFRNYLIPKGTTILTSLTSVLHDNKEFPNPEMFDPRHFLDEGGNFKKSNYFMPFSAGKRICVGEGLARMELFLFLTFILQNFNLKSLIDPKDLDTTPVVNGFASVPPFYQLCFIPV

This experiment concerns the target Cytochrome P450 2C19 (Homo sapiens) (UniProt P33261). The experiment in a line: Cytochrome panel assay with activity outcomes. The following applies: recombinant CYP, pro-luciferin dealkylation, luminescence, p450-cyp2c19; series mostly up to 57.1 µM; activity, negative = inhibition: at the top concentration.
With `CO[C@H]1COC(=O)C/C=C\[C@H](C)[C@@H](NS(=O)(=O)c2ccc(C)cc2)COC(=O)CCC[C@@H]1C`, the activity, negative = inhibition is -36% [at 11.4 µM] (inactive). As for `CC(C)=CCc1c(C)nc2ccccc2c1C(=O)O`, the “activity, negative = inhibition” value was -28.7% (inactive). The AC50 is the midpoint of the concentration-response curve, whichever way the signal moves. Regarding `CCCC[C@@H]1C[C@H]1C(NC(=O)c1ccco1)c1ccc(-c2ccccc2)cc1` (stereo partly specified), the AC50 was 25100 nM (active). Take `COc1ccc(-c2nc3cnc(N4CCN(C)CC4)nc3n(C3CC3)c2=O)cc1`: the “activity, negative = inhibition” value was 0.141% (inactive).

As to `O=C1CC(c2cccs2)c2cc3c(cc2N1)OCO3` (stereo unspecified), the AC50 was 1120 nM (active). For the compound `Cc1noc(C)c1C(=O)N1CCC2(CC1)CN(c1ccccc1)C2`, the “activity, negative = inhibition” value is -34.5% (inactive). Take `CON1C(=O)C(=O)N(OC)C(C)(C)C1C` (stereo unspecified): the “activity, negative = inhibition” value is -27% (inactive). Take `Cc1cc(C)c(NC(=O)C[C@H](CC(=O)O)c2cccc3ccccc23)c(C(=O)N2CCC3(CCCC3)CC2)c1`: the “activity, negative = inhibition” value is -9.08% (inactive). Turning to `COc1cccc(OCC(=O)NN=C2c3ccccc3-c3ccccc32)c1`, the half-maximal activity concentration (AC50) was 708 nM (active). Take `NC(N)=N/N=C(/c1ccccc1)c1ccc(O)cc1O`: the activity, negative = inhibition is -16.1% [at 11.4 µM] (inactive). `COc1ccc(CNC(=O)Cc2csc(Nc3nc(=S)[nH]c4ccccc34)n2)cc1`: the AC50 is 2820 nM (active). Still for that read-out and setting: in the case of `O=C(Cc1csc(Nc2nc(=S)[nH]c3ccccc23)n1)NCc1cccc(Cl)c1` it was 794 nM (active); in that of `Cc1ccc(CNC(=O)Cc2csc(Nc3nc(=S)[nH]c4ccccc34)n2)cc1`, 2240 nM (active).

On to `COc1cccc(-c2cncnc2NCc2ccccc2OC)c1`, for which the half-maximal activity concentration (AC50) is 2000 nM (active). On the same count and under the same terms, as for `COc1cccc(-c2cncnc2NCc2ccc(OC)cc2OC)c1`, the figure is 1260 nM (active). The same measure, in the same setting: in the case of `COc1ccccc1CNc1ncncc1-c1cccnc1` it was 10000 nM (active). Regarding `Cc1c(N2CCCC2)cc2c(c1NC(=O)c1ccccc1Cl)C(C)(C)CC2(C)C`, the half-maximal activity concentration (AC50) was 794 nM (active).

On to `Cc1ccc(N2C(=O)CSC2c2cccnc2)cc1F` (stereo unspecified), for which the AC50 is 20000 nM (active). The same measure, in the same setting: in the case of `Cc1ccc(C2(C)NC(=O)N(CC(=O)Nc3cc(C)on3)C2=O)cc1` (stereo unspecified) it was “inactive”.

Take `CSc1n[nH]c(-c2sccc2OCc2ccc(C)cc2)n1`: the AC50 was 1120 nM (active).

On to `COc1ccc2c(c1)nc(SCC(=O)c1ccc(Br)s1)n2C`, for which the AC50 is 398 nM (active). Consider `CSc1nc(N)nc(-c2cccs2)c1C#N`, for which the AC50 is 7940 nM (active). On to `CC1(C)CO[C@H](CC(=O)O)CN1`, for which the concentration at half-maximal activity (AC50) is 5010 nM (active). `Cc1ccccc1C(=O)N1CCc2ccccc2C1`: the AC50 is 1410 nM (active). For `CCOC(=O)N/N=C1/C[C@@H](O)[C@@H](O)[C@@H]2[C@@H]3C(=O)N(CC)C(=O)[C@H]3CC[C@H]12`, the activity, negative = inhibition was -7.53% [at 11.4 µM] (inactive). For the compound `Cc1cccc2c1OCC/C2=N\NC(=O)COc1ccccc1`, the concentration at half-maximal activity (AC50) is 3160 nM (active). As to `CCC[C@@H]1C[C@@]1(CCC)C(NC(=O)c1ccco1)c1ccc(Cl)cc1` (stereo partly specified), the AC50 is 3160 nM (active).

`Cc1cc(O)c(/C=N/Nc2cccc(Cl)c2)c(=O)o1`: the AC50 is 3160 nM (active).

As to `CCCC[C@@H]1C[C@H]1C(NC(=O)c1ccc(-c2ccccc2)cc1)c1ccc(-c2ccccc2)cc1` (stereo partly specified), the “activity, negative = inhibition” value was 31.1% (inactive). As for `O=C(NOC(=O)c1cc(Br)ccc1Cl)c1cccs1`, the “activity, negative = inhibition” value is 22.5% (inactive).

For the compound `COC(=O)c1nc(NC(=O)c2ccccc2)n[nH]1`, the “activity, negative = inhibition” value was -17.1% (inactive). Turning to `CCOc1ccc2c(c1)nc(SCC(=O)c1ccc(Br)s1)n2C`, the AC50 is 708 nM (active). For the compound `N=C(N)N1CCc2ccccc2C1`, the “activity, negative = inhibition” value was 20.8% [at 25.6 µM] (inactive). Regarding `CCC(C)(C)n1nnnc1C(c1ccc(C)cc1)N1CCC(C)CC1` (stereo unspecified), the AC50 is 14100 nM (active). Take `Oc1cc2c(cc1O)CN(C(=S)NCCc1ccc(Cl)cc1)CCC2`: the half-maximal activity concentration (AC50) is 316 nM (active).

Take `Cc1noc(C)c1C(=O)N1CCC2(CCN(Cc3ccccc3)CC2)CC1`: the “activity, negative = inhibition” value was -2.84% (inactive). Take `CCCC[C@@H]1C[C@H]1C(NC(=O)c1ccco1)c1ccc(C(=O)OC)cc1` (stereo partly specified): the concentration at half-maximal activity (AC50) was 1000 nM (active).

Turning to `CCc1ccc(N2C(=O)c3ccc4c5c(ccc(c35)C2=O)CC4)cc1`, the concentration at half-maximal activity (AC50) was 3160 nM (active). Consider `COc1ncc2nc(-c3cc(F)cc(F)c3)c(=O)n(C3CC3)c2n1`, for which the “activity, negative = inhibition” value was -20.5% (inactive). On to `Cc1c(-c2ccc(F)cc2)nc(N)c(C#N)c1-c1cccs1`, for which the AC50 is 4470 nM (active).

In the case of `O=C(N/N=C/c1cccc(F)c1)c1csc2c1CCCC2`, the AC50 is 7080 nM (active). As for `COc1cccc(C(C(=O)Nc2ccc(F)cc2)N(C(=O)Cn2nnc3ccccc32)C2CC2)c1` (stereo unspecified), the AC50 is 20000 nM (active).

With `CCC[C@@H]1C[C@@]1(CCC)C(NS(=O)(=O)c1cccc2cccnc12)c1ccc(Cl)cc1` (stereo partly specified), the AC50 is 3160 nM (active). With `Cc1onc(-c2c(Cl)cccc2Cl)c1C(=O)N1CCc2ccccc2C1`, the AC50 is 2820 nM (active). Turning to `c1ccc(CCNCc2ccco2)nc1`, the activity, negative = inhibition was -13.9% [at 11.4 µM] (inactive). As for `COCCn1c(=O)c(C)nc2cnc(Nc3cccc(OC)c3)nc21`, the “activity, negative = inhibition” value is -5.79% (inactive).
